Among the test systems are NCI-H23 lung; NCI-H226 lung; HOP-62 NSCLC; NCI-H460 lung; HOP-92 NSCLC; NCI-H522 lung; A549/ATCC NSCLC; 786-0 renal; COLO 205 colon; DU-145 prostate; K-562 leukemia; MALME-3M melanoma; MDA-MB-231 breast; RXF 393 renal; SF-268 CNS; SF-295 CNS; SF-539 CNS; UACC-257 melanoma; M14 melanoma.
Assay in all cases: NCI-60 one-dose screen, 48 h (100 = growth as untreated, 0 = no growth, -100 = all killed)
Conditions in all cases: 10 µM

Compounds without any hit were thinned out: in the full panel of roughly 83,000, 20% have a hit.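 The endpoint reported here, percent growth, reads 100 for growth as untreated, 0 for no net growth and -100 for all cells dead.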 Unmarked numbers belong to inactive results. Active and inactive are the calls of the source. Rule for the calls: active = growth percent below 10; inactive = the rest.

Turning to `Cc1ccc(NCCN(C)CC(C)O)c2c(=O)c3ccc(Cl)cc3sc12` (configuration not stated), the growth was 65.7% in the test on NCI-H23 lung; 85.3% in the test on NCI-H226 lung; 87.1% with HOP-62 NSCLC; 0.284% (active) with NCI-H460 lung; 34.3% in the test with HOP-92 NSCLC; 57.4% in the test on NCI-H522 lung. Further, the growth is 39.6% in the test on A549/ATCC NSCLC; 47.3% in the test on 786-0 renal; -78% (active) with COLO 205 colon; 59.7% in the test on DU-145 prostate; -61.2% (active) in the test on K-562 leukemia; -24.2% (active) with MALME-3M melanoma. In addition, the growth in the test with MDA-MB-231 breast was -16.4% (active); in the test with RXF 393 renal, 22.9%; in the test with SF-268 CNS, 58.4%; in the test on SF-295 CNS, 82.6%; in the test with SF-539 CNS it was 81.5%; with UACC-257 melanoma it was 24.7%. In the test on M14 melanoma, the growth is -74.7% (active).

With `CCN(CCCNc1cc2c(c(N)c1S(=O)(=O)O)C(=O)c1ccccc1C2=O)c1ccccc1`, the growth in the test on NCI-H23 lung was 89.3%; in the test with NCI-H226 lung it was 84.4%; with HOP-62 NSCLC, 92.1%; with NCI-H460 lung, 102%; in the test with HOP-92 NSCLC, 112%; with NCI-H522 lung, 96.3%. For the same compound, the growth with A549/ATCC NSCLC was 104%; in the test on 786-0 renal, 96.3%; in the test with COLO 205 colon, 109%; with DU-145 prostate, 124%; in the test with K-562 leukemia it was 101%; with MALME-3M melanoma it was 97%. Besides, the growth with MDA-MB-231 breast was 88.9%; in the test on RXF 393 renal, 108%; in the test on SF-268 CNS, 109%; in the test with SF-295 CNS, 111%; with SF-539 CNS, 98.4%; with UACC-257 melanoma, 102%. For the same compound, in the test on M14 melanoma, the growth was 98.3%.

Consider `C=CCn1c(SCC(=O)Nc2ccc(C(=O)/C=C/c3ccc(OC)cc3)cc2)nnc1-c1ccc(OC)c(OC)c1`, for which the growth with NCI-H23 lung is 89.3%; with NCI-H226 lung, 82.7%; in the test with HOP-62 NSCLC it was 92.6%; in the test with NCI-H460 lung, 91.7%; in the test with HOP-92 NSCLC it was 83.2%; with NCI-H522 lung it was 65.6%. The growth was 85.8% in the test on A549/ATCC NSCLC; 79.9% in the test on 786-0 renal; 114% with COLO 205 colon; 97.7% in the test with DU-145 prostate; 63.6% in the test with K-562 leukemia; 110% in the test with MALME-3M melanoma. The growth in the test on MDA-MB-231 breast is 72.3%; with RXF 393 renal, 84.7%; in the test with SF-268 CNS, 84.1%; in the test with SF-295 CNS, 93.5%; in the test on SF-539 CNS, 102%; in the test on UACC-257 melanoma it was 84.6%. For the same compound, the growth with M14 melanoma was 89.6%.

`CCOC(=O)CN(c1sc(C)c(C)c1C(=O)OCC)S(=O)(=O)c1ccc(C)cc1`: the growth in the test with NCI-H23 lung is 94.3%; with NCI-H226 lung, 77.2%; with HOP-62 NSCLC, 94.1%; with NCI-H460 lung it was 98%; in the test with HOP-92 NSCLC, 85.2%; in the test on NCI-H522 lung it was 108%. Besides, the growth is 91.6% in the test with A549/ATCC NSCLC; 92.8% in the test with 786-0 renal; 108% in the test on COLO 205 colon; 92.1% in the test on DU-145 prostate; 103% in the test with K-562 leukemia; 106% in the test with MALME-3M melanoma. In addition, the growth was 72.9% in the test on MDA-MB-231 breast; 92.1% in the test with RXF 393 renal; 107% with SF-268 CNS; 103% with SF-295 CNS; 107% in the test on SF-539 CNS; 98.8% in the test with UACC-257 melanoma. In the test on M14 melanoma, the growth was 107%.

`CN(C)CCCOc1ccccc1NC1=C(Cl)C(=O)C(Nc2ccccc2OCCCN(C)C)=C(Cl)C1=O`: the growth is -48.5% (active) in the test with NCI-H23 lung; -81% (active) in the test on NCI-H226 lung; -96.9% (active) in the test with HOP-62 NSCLC; -20.6% (active) in the test with NCI-H460 lung; -57.1% (active) in the test on HOP-92 NSCLC; -67.2% (active) in the test on NCI-H522 lung. Further, the growth with A549/ATCC NSCLC is -55.6% (active); with 786-0 renal it was -95.4% (active); with COLO 205 colon, -64.9% (active); with DU-145 prostate it was -97.2% (active); with K-562 leukemia, -25.3% (active); in the test on MALME-3M melanoma, -77.6% (active). Moreover, the growth is -71.9% (active) in the test on MDA-MB-231 breast; -98.2% (active) in the test with RXF 393 renal; -88.1% (active) with SF-268 CNS; -58.8% (active) in the test on SF-295 CNS; -96.6% (active) with SF-539 CNS; -92.9% (active) with UACC-257 melanoma. Besides, the growth in the test with M14 melanoma was -68.8% (active).

Turning to `CCN(CC)CCOC(=O)c1cc(OCc2ccccc2)c(OCc2ccccc2)c(OCc2ccccc2)c1`, the growth was 58.6% in the test on NCI-H23 lung; 73.6% with NCI-H226 lung; 62.4% in the test with HOP-62 NSCLC; 12.4% in the test with NCI-H460 lung; 40% with HOP-92 NSCLC; 45% in the test on NCI-H522 lung. Further, the growth with A549/ATCC NSCLC was 42.5%; in the test with 786-0 renal it was 52.1%; in the test with COLO 205 colon it was 62.1%; in the test on DU-145 prostate it was 64.6%; with K-562 leukemia, 0.819% (active); in the test on MALME-3M melanoma it was 54%. Besides, the growth in the test with MDA-MB-231 breast was 16%; in the test on RXF 393 renal, 47%; in the test with SF-268 CNS, 59.3%; in the test on SF-295 CNS, 84.5%; in the test on SF-539 CNS, 81.1%; in the test with UACC-257 melanoma, 73.8%. For the same compound, the growth in the test with M14 melanoma was 18.4%.

In the case of `COc1cccc(C2C(C#N)=C(N)Oc3cc(N)ccc32)c1` (configuration not stated), the growth with NCI-H23 lung was 37.8%; in the test on NCI-H226 lung, 70%; in the test with HOP-62 NSCLC it was 45.4%; in the test with NCI-H460 lung, 11.9%; in the test on HOP-92 NSCLC, 36.9%; with NCI-H522 lung, -0.592% (active). Moreover, the growth with A549/ATCC NSCLC is 20.2%; in the test on 786-0 renal, 53.9%; with COLO 205 colon, 18.1%; in the test with DU-145 prostate, 10.6%; with K-562 leukemia, 11.9%; in the test with MALME-3M melanoma, 51.9%. Moreover, the growth was 48.8% with MDA-MB-231 breast; -7.34% (active) in the test on RXF 393 renal; 47.1% with SF-268 CNS; 5.3% (active) in the test with SF-295 CNS; 4.8% (active) in the test on SF-539 CNS; 47.2% with UACC-257 melanoma. In addition, the growth with M14 melanoma was 10.9%.

With `COc1cc2c(Nc3ccc(S(N)(=O)=O)cc3)ncnc2c(OC)c1OC`, the growth with NCI-H23 lung is 96.7%; in the test on NCI-H226 lung, 84.9%; with HOP-62 NSCLC, 92.3%; in the test on NCI-H460 lung, 105%; in the test on HOP-92 NSCLC, 85.9%; in the test on NCI-H522 lung, 89.4%. Besides, the growth in the test on A549/ATCC NSCLC is 102%; with 786-0 renal it was 121%; in the test with COLO 205 colon it was 89.2%; with DU-145 prostate it was 107%; with K-562 leukemia, 97.8%; in the test with MALME-3M melanoma, 95%. Also, the growth with MDA-MB-231 breast was 94.9%; with RXF 393 renal it was 109%; in the test on SF-268 CNS it was 90.2%; in the test on SF-295 CNS, 105%; with SF-539 CNS, 99.3%; in the test with UACC-257 melanoma, 94.9%. Also, the growth with M14 melanoma was 124%.

The record behind these values is PubChem BioAssay (NCI).
